In PubChem BioAssay AID1851 (National Center for Advancing Translational Sciences (NCATS), 2009):
Values joined by “and” are separate entries in the source; they are usually repeats but may differ in a detail not shown here. Identical values can stand only once. Hit rate of the full screen: of about 16,000 compounds, about 2,600 (16%) were called active. Not shown: some 20% with an inconclusive outcome. Calls come from the whole dose curve; as a rule, active = well fitted curve in the direction sought with a large enough effect; inconclusive = small, poorly fitted or top-dose-only effect, or effect the other way; inactive = no such curve, though single readings can be large or run the other way. The list is a sample of the results.

Each compound was assayed against Cytochrome P450 2D6 (Homo sapiens) (UniProt P10635) (assay: Cytochrome panel assay with activity outcomes). Settings: recombinant CYP, pro-luciferin dealkylation, luminescence, p450-cyp2d6; series mostly up to 57.1 µM; activity, negative = inhibition: at the top concentration.
Cytochrome P450 2D6 (Homo sapiens), sequence (P10635 whole entry, looked up): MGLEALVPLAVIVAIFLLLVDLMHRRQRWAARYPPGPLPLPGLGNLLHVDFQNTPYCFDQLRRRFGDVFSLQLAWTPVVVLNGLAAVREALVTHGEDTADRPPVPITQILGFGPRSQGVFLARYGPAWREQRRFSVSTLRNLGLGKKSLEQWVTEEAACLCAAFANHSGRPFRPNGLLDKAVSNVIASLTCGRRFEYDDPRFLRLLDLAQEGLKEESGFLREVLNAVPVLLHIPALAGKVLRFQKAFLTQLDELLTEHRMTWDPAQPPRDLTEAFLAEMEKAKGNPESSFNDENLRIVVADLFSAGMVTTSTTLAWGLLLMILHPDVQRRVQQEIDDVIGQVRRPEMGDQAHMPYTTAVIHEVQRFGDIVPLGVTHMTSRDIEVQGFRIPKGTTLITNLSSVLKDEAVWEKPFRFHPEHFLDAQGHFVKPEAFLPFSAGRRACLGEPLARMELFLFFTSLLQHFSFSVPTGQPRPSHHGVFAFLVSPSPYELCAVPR
% is set by controls: 0 for no effect and ±100 for the full control effect.

Structure (SMILES)	activity, negative = inhibition	AC50
COc1ccc(CCNC(=O)COc2ccc(S(=O)(=O)NC3CCCCC3)cc2Cl)cc1		15.8 µM (active)
COc1cc(N=c2ssnc2Cl)cc(OC)c1OC		3.16 µM (active)
COc1ccccc1CNc1ncncc1-c1ccccc1C		10 µM (active)
CS(=O)(=O)N1CCC2(CC1)CN(c1cccc(-c3ccccc3)c1)C2	-0.816% (inactive)	
Cc1cccc(NC(=S)N/N=C/c2ccc([N+](=O)[O-])s2)c1	-9.95% (inactive)	
O=C1Cc2c([nH]c3ccc(Br)cc23)-c2ccccc2N1		0.398 µM (active)
CSC(=NC#N)N1CCN(c2ccc(Cl)cc2)CC1		0.316 µM (active)
Cc1cnn(-c2ccc3nnc(-c4ccc(Cl)cc4)n3n2)c1	-4.72% (inactive)	
COc1ccc(C2/C(=C(/O)c3ccccc3)C(=O)C(=O)N2c2ccccn2)c(OC)c1 (stereo unspecified)	1.83% (inactive)	
Cn1cc[nH]c1=S	6.67% [at 25.6 µM] (inactive)	
N#Cc1cccc(NC(=O)N2CC3(CCN(C(=O)c4cnccn4)CC3)C2)c1	-5.46% (inactive)	
Cc1ccc(S(=O)(=O)c2cc(N3CCOCC3)nc(-c3ccccc3)n2)cc1	-14% (inactive)	
CC(c1ccccc1C(O)c1ccccc1)N(C)C (stereo unspecified)	-28.5% (inactive)	
Cc1nc2cnc(N(C)C)nc2n(C)c1=O	-12.7% (inactive)	
COc1cccc(NC(=S)NN2CCN(C)CC2)c1	-18.7% (inactive)	
Cc1ccccc1CS(=O)(=O)Cc1ccc(C(=O)NCc2cccnc2)o1		10 µM (active)
COc1ccc(C(=O)N2CCC3(CCCN(C)C3)CC2)cc1	3.52% (inactive)	
Fc1ccc(COc2ccc(Br)cc2CNCc2ccncc2)cc1		0.126 µM (active)
O=C(COC(=O)c1cnccn1)NCc1ccccc1	-13.3% (inactive)	
CC(=O)OC[C@@H]1O[C@H](CCO/N=C\[C@@H](C)[C@H](OCc2ccccc2)C(C)C)C=C[C@@H]1OC(C)=O	-18.8% [at 11.4 µM] (inactive)	
COc1cc(C(=O)NC(=S)Nc2ccc(Cl)c(C(=O)O)c2)cc(OC)c1OC	1.96% (inactive)	
CC(=O)[C@H](C(=N)C#N)C(=O)Nc1ccccc1	5.49% [at 11.4 µM] (inactive)	
Cc1c(C)c2c(C)[nH]nc2oc1=O	-6.17% (inactive)	
CC/C=C\CC[C@H](O)C1=CCCCC1=O	0.601% [at 11.4 µM] (inactive)	

Structure (SMILES)	activity, negative = inhibition	AC50
Cc1noc(C)c1-c1nc(N2CCOCC2)c2ccccc2n1	-9.56% (inactive)	
CCCCCN1CC(O)=C(c2nc(-c3ccc(Cl)cc3)cs2)C1=N	28.4% (inactive)	
C[C@@H](C(=O)O)c1ccc(C[C@@H]2CCCC2=O)cc1	17.2% (inactive)	
CCC(=O)c1ccc2c(c1)N(CCCN(C)C)c1ccccc1S2		2 µM (active)
O=C(C1CCN(S(=O)(=O)c2cccc3nsnc23)CC1)N1CCN(c2ccccc2F)CC1	-19.3% (inactive)	
C[C@@H](C(=O)O)c1ccc(C(=O)c2cccs2)cc1	-5.01% [at 25.6 µM] (inactive)	
COc1cccc(-c2cncnc2-n2ccnc2)c1		12.6 µM (active)
CN(C)Cc1ccccc1-c1nc(N(C)C)c2ccccc2n1		2.51 µM (active)
NC(N)=Nc1nc2ccc([N+](=O)[O-])cc2[nH]1	2.98% [at 11.4 µM] (inactive)	
CCC#CCOCC(=O)Nc1ccccc1	0.758% (inactive)	
CCOC(=O)C1=C(c2ccccc2)N=c2s/c(=C\c3ccc(O)cc3)c(=O)n2C1c1cccs1 (stereo unspecified)	-6.93% (inactive)	
CCCS(=O)(=O)N1CCCC(C(=O)NCCCN2CCN(c3cccc(Cl)c3)CC2)C1 (stereo unspecified)		5.62 µM (active)
COn1c(SC(C)C)nc2ccccc2c1=O	-13.7% (inactive)	
O=C(O)c1ccc(C(=O)Nc2cccc3ccccc23)c(C(=O)O)c1	10.4% [at 11.4 µM] (inactive)	
CO[C@@H]1COC(=O)[C@H](CCSC)NC(=O)C/C=C\[C@@H](C)COC(=O)[C@@H]2CCCN2C(=O)C/C=C\[C@H]1C	11.2% [at 11.4 µM] (inactive)	
O=c1[nH]c2[nH]c(=S)[nH]c(=S)c2[nH]1	-8.17% [at 11.4 µM] (inactive)	
O=c1c(-c2ccc(Cl)cc2)nc2cnc(N3CCNCC3)nc2n1Cc1ccc(F)cc1	-15.4% (inactive)	
CCOC(=O)N1CCN(C(=O)c2ccc(OC)c(OC)c2)CC1	5.75% (inactive)	
C/C(=C\c1ccco1)C1C(C#N)=C(N)Oc2n[nH]c(-c3ccccc3)c21 (stereo unspecified)		31.6 µM (active)
O=C(CSCc1c(Cl)cccc1Cl)NCc1cccnc1		15.8 µM (active)
Cc1cnc(CNc2ncncc2-c2c(C)noc2C)cn1	-3.29% (inactive)	
O=C(COc1ccc(Cl)cc1)N(Cc1ccccc1)c1ccccn1	5.58% (inactive)	
O=c1c(-c2ccccc2)nc2cnc(N3CCOCC3)nc2n1-c1ccccc1	-6.6% (inactive)	
Cc1ccc(-n2ccc(=O)c(-c3ccnc(SCc4cccc(Cl)c4)n3)n2)cc1	-22.4% (inactive)	

Structure (SMILES)	activity, negative = inhibition	AC50
C[N+](C)(C)CCO	1.57% (inactive)	
COC(=O)c1ccc(C(NC(=O)c2ccccc2)[C@]2(C)C[C@H]2C2CCCCC2)cc1 (stereo partly specified)	3.73% (inactive)	
CC(C)[C@@H](OCc1ccccc1)[C@H](C)/C=N\O[C@@H](C)c1cn([C@H](CO)Cc2ccccc2)nn1	-24.2% [at 11.4 µM] (inactive) and -19.2% [at 11.4 µM] (inactive)	
COc1ccc([N+](=O)[O-])cc1NC1C2CC3CC(C2)CC1C3 (stereo unspecified)	6.11% (inactive)	
C[N+](C)(CCCOc1ccccc1)c1ccccc1		0.0158 µM (active)
CCCN[C@@H](C)C(=O)Nc1c(C)csc1C(=O)OC	-8.72% [at 25.6 µM] (inactive)	
O=C(O)C1CC2(C1)CC(C(=O)O)C2 (stereo unspecified)	10.8% [at 11.4 µM] (inactive)	
Cc1ccc(C(=O)Nc2ccc3nccnc3c2)cc1	-24.5% (inactive)	
O=c1c(-c2cccs2)nc2cncnc2n1-c1ccccc1	-5.51% (inactive)	
CCCc1nnc(SCC(=O)O)n1/N=C/c1ccc2c(c1)OCO2	-14.8% (inactive)	
COc1ccc(S(=O)(=O)NCc2ccc(C(=O)N3CCN(c4ccccn4)CC3)cc2)cc1	-27% (inactive)	
Cc1c2c(nc3ccccc13)-c1cccc(=O)n1C2	-5.55% (inactive)	
CN(C)CCCO[C@H]1[C@H]([C@H](O)CO)O[C@H]2OC(C)(C)O[C@@H]21	3.96% (inactive)	
CC[C@@]1(O)C(=O)OCc2c1cc1n(c2=O)Cc2cc3c(CN(C)C)c(O)ccc3nc2-1	-7.02% [at 11.4 µM] (inactive)	
Cc1cc(C)c(NC(=O)C(C)Sc2nnc(-c3ccco3)n2-c2ccccc2)c(C)c1 (stereo unspecified)	-4.41% (inactive)	
CCOCC(=O)Nc1cc(C(=O)Nc2cccc(C)c2C)ccc1Cl	16.8% (inactive)	
C[C@](N)(Cc1ccc(O)c(O)c1)C(=O)O	-0.0132% (inactive)	
CCc1c(C)nc2ccc(Br)cc2c1Cl		12.6 µM (active)
O=[N+]([O-])c1ccccc1N=Nc1c(O)[nH]c2ccc(S(=O)(=O)O)cc12	-12.1% [at 11.4 µM] (inactive)	
O=C(Nc1ccccc1N1CCN(C(=O)c2ccc(Cl)cc2)CC1)c1cc(Br)ccc1Cl	-24.3% (inactive)	
CCCC[S@@](=N)(=O)CC[C@@H](N)C(=O)O	9.89% (inactive)	
CN(C)CCCc1cc(C(=O)Nc2ccc(-c3ccncc3)cc2)ccc1O		5.01 µM (active)
c1ccc(-c2noc(-c3ccc4ccccc4c3)n2)cc1	-26.1% (inactive)	
COc1ncc2nc(-c3cc(F)cc(F)c3)c(=O)n(CCC#N)c2n1	-10.6% (inactive)	

Structure (SMILES)	activity, negative = inhibition	AC50
CCN(CC)C(=O)C1=C(C)NC(=S)NC1c1cn(-c2ccccc2)nc1-c1ccc(Cl)cc1 (stereo unspecified)	-7.39% (inactive)	
Cc1ccc(C)c(NC(=S)N(CCc2nc3cc(C)c(C)cc3[nH]2)Cc2cccnc2)c1		1 µM (active)
CCC(C)[C@H](NC(=O)Nc1ccc(Oc2ccccc2)cc1)C(=O)O (stereo partly specified)	11.5% (inactive)	
Cn1c(=O)[nH]c(=O)c2c1nc(NCCCO)n2CCCc1ccccc1	-3.72% (inactive)	
Cc1ccc(C)c(-c2cc(C(=O)Nc3sc(C)c(C)c3C(N)=O)c3ccccc3n2)c1	2.56% (inactive)	
C=C(C)COc1ccc(-c2n[nH]c(C)c2-c2ccc(OC)cc2)c(O)c1	-87.9% (inactive)	
COc1cccc(Nc2ncc3nc(-c4cccs4)c(=O)n(Cc4cccs4)c3n2)c1	6.03% (inactive)	
CCNc1nc(NCC)nc(ON=C(C)C)n1	4.81% (inactive)	
CCOc1ccccc1/C=C(\C#N)C(N)=O	1.77% [at 11.4 µM] (inactive)	
N#Cc1cccc(-c2nc(Nc3ccncc3)c3ccccc3n2)c1	-7.94% (inactive)	
O=C(c1ccncc1)N1CCC2(CCCN(Cc3ccccc3)C2)CC1	-1.35% (inactive)	
CN(C)Cc1ccccc1-c1ccc2ncnc(NC3CCNCC3)c2c1		10 µM (active)
Cc1ccc(S(=O)(=O)N[C@H](CO)C(=O)O)cc1	1.97% [at 11.4 µM] (inactive)	
Cc1ccc(NC(=O)C2CC(=O)n3c(nc4ccccc43)N2)cc1 (stereo unspecified)	22.5% (inactive)	
CCOc1ccc(NC(=S)N(Cc2ccc(Cl)cc2)Cc2ccco2)cc1		7.94 µM (active)
O=c1c(-c2ccc(F)cc2)nc2cnc(Nc3ccccc3)nc2n1Cc1cccs1	8.67% (inactive)	
CSc1cccc(NC(=O)OC2CCCCCCCCCCC2)c1	10.7% [at 11.4 µM] (inactive)	
O=C(COc1cccc2ccccc12)NNC(=O)c1cccs1	-20.2% (inactive)	
COc1ccc(CC(=O)O/N=C(\N)Cc2ccc(OC)cc2)cc1	3% (inactive)	
Cc1nc2cnc(N3CCOCC3)nc2n(C)c1=O	-3.65% (inactive)	
COc1cc2cc3c(N)c(C(=O)Nc4sc(C)c(C)c4C#N)sc3nc2cc1OC	-0.0904% (inactive)	
O=[N+]([O-])c1ccc(N2CCN(CCOc3nonc3-c3ccccc3)CC2)c(Cl)c1		0.112 µM (active)
CCC(=O)N1CCn2c1nc1ccccc12	3.08% (inactive)	
CNc1ccnc(-c2ccccc2OC)n1		5.01 µM (active)
